# Compound activity: PubChem, National Center for Advancing Translational Sciences (NCATS)
# The list is not random: actives were taken first. Their share in the collection is about 12%.
# SARS PLP yeast: qHTS of Yeast-based Assay for SARS-CoV PLP; AID 485353, 2010; S. cerevisiae expressing SARS-CoV PLpro, growth rescue; Potency, µM (doses to about 32.9 µM), for the others: top-dose activity, positive = growth rescue, actives largely listed as activators; actives 0.19% (n = 330,000); note: potency is the fitted concentration of half-maximal effect; 0% is about no effect; nearly all actives have a fitted effect of over 55% in size
# Cycloheximide cs: Cycloheximide Counterscreen for Small Molecule Inhibitors of Shiga Toxin; cell reporter, cycloheximide protein synthesis inhibition counterscreen; max response, %; actives 12% (n = 300,000); AID 2314, 2010; in the data active = max response mostly above about 13%, no sharp cut-off; inactive = mostly below about 14%; note: read at 38.3 µM for the half of the compounds with a filed dose; 0% is about no effect
# NS1 inh: qHTS Assay for Inhibitors of Influenza NS1 Protein Function; Potency, µM (highest dose often 46.1 µM), without a hit: at the highest dose activity, positive = more growth; actives 0.4% (n = 270,000); note: potency is the fitted concentration of half-maximal effect; actives are rising curves; nearly all actives have a fitted effect of over 50% in size
#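 In this qHTS, NS1 from influenza A is expressed in budding yeast, where it slows growth. Cells are switched from glucose to 2% galactose medium (pH 6.0, -URA), treated with compound, and growth recovery is read at OD600.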
# Shiga inhibitor: A qHTS for Small Molecule Inhibitors of Shiga Toxin; inhibition, % at 38.7 µM; Vero cells, Shiga toxin protein synthesis inhibition reporter; actives 9.2% (n = 290,000); in the data active = inhibition mostly above about 28%, no sharp cut-off; inactive = mostly below about 43%; note: 0% is about no effect
# An asterisk follows results filed as active; ? = inconclusive; nt = not tested or not shown; + = active, no number. Unless noted, calls come from the whole dose curve.
SMILES,SARS PLP yeast,Cycloheximide cs,NS1 inh,Shiga inhibitor
CCNc1nnc(CSc2nc3ccccc3s2)s1,-35%,37*,-9%,60*
O=C(NCc1ccccn1)c1ccc(Cl)s1,1%,24*,-2%,26
CCc1ccc2c(c1)C1(SC(NC(C)=O)=NN1C(C)=O)C(=O)N2CC (stereo not given),2%,11,nt,-6
COc1ccccc1CC(=O)Nc1ccc2c(c1)C(=O)NC2=O,1%,-3,-4%,-11
Cc1cc(C)n(-c2ccc(C(=O)OCC(=O)NC(c3ccccc3)c3ccccc3)cc2)n1,0%,-1,-7%,-16
Cc1ccsc1/C=C1\CCC(C2CCCC2)C1=O (stereo not given),2%,44*,nt,106*
CC(=O)c1ccc(OCc2cc(C(=O)NCC3CCCCO3)no2)cc1 (stereo not given),2%,25*,7%,46*
CC(C)c1ccc(NC(=O)c2ccccc2NC(=O)C2CCCCC2C(=O)O)cc1 (stereo not given),-1%,39*,17%,60*
c1ccc(COc2ccc(OCCCCN3CCCC3)cc2)cc1,0%,19*,0%,82*
CC(=O)Nc1ccc(NC(=O)c2cccc(-c3cc4ccccc4oc3=O)c2)cc1,2%,31*,nt,49
O=C(O)/C=C/C(=O)Nc1cccnc1,7%,-1,1%,-10
Cc1cc(C(=O)Nc2sccc2C#N)c2ccccc2n1,-9%,-7,7%,-3
COc1ccc(C(C(=O)NCC2CCCO2)N(Cc2ccc(F)cc2)C(=O)CNC(=O)c2ccco2)cc1OC (stereo not given),6%,4,27%,-16
COc1ccc(C(=O)COC(=O)c2ccc(OC)c(OC)c2)cc1OC,-3%,-2,-10%,-5
CCCOc1ccc(N2C(=O)CC(N(CCc3ccccc3)C(=O)c3ccccc3)C2=O)cc1 (stereo not given),0%,21*,3%,14
COc1cccc(/C=N/n2nnnc2N)c1O,0%,21*,-7%,59*
CCc1cccc(NC(=S)N(CCOC)C2CCN(C(C)=O)CC2)c1,2%,-1,-1%,-7
O=c1oc2ccccc2n1CSC1=NCCS1,1%,19*,-32%,55
COc1ccc(-c2nsc(SCC(=O)Nc3cc(C)on3)n2)cc1,1%,7,-5%,7
CCCC(=O)Nc1ccc(-c2nc3cc(C)c(C)cc3o2)c(O)c1,3%,32*,2%,52
Nc1nc(N)[n+]([O-])c(N)c1NCO,nt,nt,13%,nt
CCOc1ccc(-c2nnn(CC(=O)NCc3ccc(F)cc3)n2)cc1OCC,3%,-6,-3%,-13
Cc1nc2ccc(-c3nc4ccccc4o3)cc2[nH]1,-41%,52*,-190%,68*
COc1cc2oc3cc(C)oc(=O)c3c2cc1OC,-1%,5,-68%,26
Cc1ccc(OCc2cc(C(=O)NCC3COCCO3)no2)cc1C (stereo not given),-4%,41*,0%,42*
SMILES,SARS PLP yeast,Cycloheximide cs,NS1 inh,Shiga inhibitor
Clc1ccc(C2=Nc3cc(Cl)ccc3OC2)cc1,0%,27*,-9%,60*
CSc1ccc(/C=N/n2nnnc2N)cc1,-1%,27*,1%,24
CCOC(=O)N1C/C(=C\c2ccccc2)C(=O)/C(=C/c2ccccc2)C1,-1%,41*,-35%,24*
O=C(O)/C=C/c1cnc2ccccc2n1,0%,-3,nt,-5
Cc1ccc(Nc2nc(C(=O)N3CCC(C(=O)NC(C)C)CC3)cs2)cc1,0%,17*,1%,17
COC(=O)c1sc(NC(=S)NC(=O)c2cccc(C)c2)nc1C,2%,7,18%,21
CCOC(=O)c1ccc(NC(=O)CSc2nc3c(c(=O)n2C)SC(C)C3)cc1 (stereo not given),-1%,4,-92%,10
Cc1ccc2oc(C(=O)N(CCO)Cc3ccccc3)c(C)c2c1,-2%,-1,-27%,-3
Oc1c(Br)cc(/C=N/Nc2ccc(Cl)nn2)cc1Br,-8%,12,-29%,15
Cc1ccc(CSc2nc3ccccc3c(=O)n2CCCC(=O)NCc2ccco2)cc1,-4%,-1,5%,-14
C/C(=N\OC(=O)c1ccc(C)cc1)c1sc(C)nc1C,-5%,32*,-75%,33
Cc1[nH]n(-c2ccccc2)c(=O)c1/C=N/NC(=O)c1cccc(F)c1,8%,43*,-62%,66*
COCCn1c(SCC(=O)Nc2cc(C)on2)nc2c(c1=O)SC(C)C2 (stereo not given),0%,-2,-14%,-5
COc1ccc(C(=O)O/N=C(\N)c2ccc(OC)c(OC)c2)cc1,-3%,27*,-33%,160*
c1ccc(-c2ccccc2OCCCCN2CCCCCC2)cc1,0%,-1,nt,-14
Cc1cccc(/C=C2\Oc3cc(OS(C)(=O)=O)ccc3C2=O)c1,-57%,26*,0%,36
Cn1cnc2cc(NCc3cccs3)ccc21,-3%,24*,nt,65*
Cc1onc(-c2c(F)cccc2Cl)c1C(=O)Nc1nc2ccccc2[nH]1,19%,59*,-4%,60*
O=C(NCCOc1ccc(Cl)cc1)c1ccc2c(c1)OCCO2,7%,nt,nt,nt
CCOc1ccc(S(=O)(=O)Nc2cccc(C)c2)c2cccnc12,3%,-4,-5%,18
CCCCCn1c(=O)c(C(=O)Nc2ccccc2C)c(O)c2ccccc21,1%,34*,-8%,nt
CCOC(=O)C1CCN(S(=O)(=O)c2ccc3c4c(cccc24)C(=O)N3CC)CC1,0%,nt,nt,nt
CC(C)(N=NC(C)(C)C1=NCCN1)C1=NCCN1,nt,nt,3%,nt
CCOc1ccccc1NC(=O)NC1(C(=O)NCC2CCCO2)CCCCC1 (stereo not given),0%,-7,10%,-3
O=C(C1=C(O)C(=O)N(CCN2CCOCC2)C1c1cccc(F)c1)c1cc2ccccc2o1 (stereo not given),0%,2,7%,10
SMILES,SARS PLP yeast,Cycloheximide cs,NS1 inh,Shiga inhibitor
COc1ccc(NC(=O)c2sc3nc(C)cc(C)c3c2N)cc1,-2%,34*,15%,43*
COc1ccccc1CC(NC(C)=O)C(=O)NC1CCN(C(=O)Nc2ccccc2F)CC1 (stereo not given),3%,-7,2%,17
C[n+]1cccc(O)c1SCc1ccccc1,1%,nt,nt,nt
Cc1cccc(-c2nc(NCCCN(C)C)c3ccccc3n2)c1,-3%,14*,4%,51
Nc1nn2cc(-c3ccc(Br)cc3)nc2c2ccccc12,-18%,62*,-67%,125*
Cc1ccnc(NS(=O)(=O)c2ccc(NC(=O)CCc3ccccc3)cc2)n1,2%,5,29%,-10
CCOc1ccc(C2C(C(=O)c3ccco3)=C(O)C(=O)N2CCCn2ccnc2)cc1OCC (stereo not given),8%,-4,-20%,-3
CCc1ccc(NC(=O)CC2S/C(=N/N=C3CCCCCC3)NC2=O)cc1 (stereo not given),-8%,7,-9%,-3
CCOC(=O)Cc1cc(-c2ccc(OC)cc2)nc2ccc3ccccc3c12,19%,-2,10%,-2
COc1cccc(C(=O)/C=C/Nc2ccc(S(=O)(=O)Nc3cccc(C(C)=O)c3)cc2)c1,-2%,57*,-12%,97*
COc1ccccc1-n1cnnc1SCC(=O)c1cc(C)n(Cc2cccs2)c1C,12%,39*,-23%,38*
COc1ccc(N2C(=O)c3ccccc3NC2c2ccc(OC)c(CSc3ccccn3)c2)cc1 (stereo not given),8%,56*,-7%,76
